This note sets out measurements from PubChem BioAssay (Tox21).

The target in test [1] is Thyrotropin receptor (Homo sapiens) (UniProt P16473). The test can be described thus: qHTS assay to identify small molecule antagonists of the thyroid stimulating hormone receptor (TSHR) signaling pathway (AID 1259385; calls by dose curve; further: nearly all actives have a fitted effect of over 20% in size). In a few lines: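 TSHR-HEK293 cells (800/well) plated 18 h, then compounds with Ro20-1724 and TSH at 1.5 ng/mL final, 30 min at room temperature. cAMP quantified by HTRF (cAMP-d2/anti-cAMP-cryptate, 1 h); 15 concentrations in triplicate.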
Thyrotropin receptor (Homo sapiens), sequence (P16473 whole entry, looked up): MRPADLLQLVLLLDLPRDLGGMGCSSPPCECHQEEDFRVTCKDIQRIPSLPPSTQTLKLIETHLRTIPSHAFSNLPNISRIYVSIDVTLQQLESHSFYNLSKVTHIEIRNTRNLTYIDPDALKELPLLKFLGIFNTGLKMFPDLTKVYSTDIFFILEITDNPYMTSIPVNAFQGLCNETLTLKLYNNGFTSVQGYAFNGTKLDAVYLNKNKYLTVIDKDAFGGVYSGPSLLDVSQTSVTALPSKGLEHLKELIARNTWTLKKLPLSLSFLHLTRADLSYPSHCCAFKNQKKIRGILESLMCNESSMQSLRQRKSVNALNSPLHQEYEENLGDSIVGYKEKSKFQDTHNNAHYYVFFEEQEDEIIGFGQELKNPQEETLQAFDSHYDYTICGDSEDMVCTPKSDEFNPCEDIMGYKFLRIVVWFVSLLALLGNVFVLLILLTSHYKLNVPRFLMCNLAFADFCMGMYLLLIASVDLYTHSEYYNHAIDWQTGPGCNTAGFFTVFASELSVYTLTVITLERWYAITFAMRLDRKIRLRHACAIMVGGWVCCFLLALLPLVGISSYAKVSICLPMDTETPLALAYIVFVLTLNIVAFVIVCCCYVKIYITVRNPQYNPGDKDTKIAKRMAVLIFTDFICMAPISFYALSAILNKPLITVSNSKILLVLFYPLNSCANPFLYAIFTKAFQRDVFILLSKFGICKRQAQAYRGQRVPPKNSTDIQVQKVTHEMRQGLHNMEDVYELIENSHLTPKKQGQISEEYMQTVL

Test [2] in a line: qHTS assay to identify small molecule agonists of the estrogen receptor alpha (ER-alpha) signaling pathway in the presence of an antagonist - cell viability counter screen (AID 1259386).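 Further: cells exposed to compounds for 22 h at 37 °C before the viability read; nearly all actives have a fitted effect of over 30% in size.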 Further: potency means the concentration at half of the fitted maximal effect. In a few lines: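 ICI-182,780 at 10.0nM final accompanies the compound titration (15 concentrations, 22hr, 37C) on VM7Luc4E2 cells. The CellTiter-Fluor fluorescence readout runs in the same wells as the luciferase assay.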

The target in test [3] is Progesterone receptor (Homo sapiens) (UniProt P06401). In words: qHTS assay to identify small molecule antagonists of the progesterone receptor (PR) signaling pathway (AID 1346795; active means well fitted inhibition curve with a large enough effect in the signal ratio in the repeat runs, not every such curve was filed as active; the % refers to the signal ratio; further: potency means the concentration at half of the fitted maximal effect). In a few lines:
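Beta-lactamase reporter, HEK293T PR-UAS-bla line; 2% charcoal-stripped FBS; 6 hr pre-incubation, 37C/5% CO2. Compound + R5020 1 nM final, 16 hr. LiveBLAzer B/G FRET substrate, 2 hr RT; fluorescence intensity read.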
A general note: In qHTS, concentration-response curves come from the screen itself.

A short description of test [4]: qHTS assay to identify small molecule antagonists of the progesterone receptor (PR) signaling pathway - cell viability counter screen (AID 1346798). Further: series mostly up to about 92 µM; nearly all actives have a fitted effect of over 50% in size. In a few lines:
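Luminescence readout (CellTiter-Glo, 30 min, RT) of viability in PR-UAS-bla HEK293T cells exposed to compound and R5020 agonist for 16 hr at 37C, 5% CO2; run in the same wells as the beta-lactamase reporter read.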

Test [5] in a line: qHTS assay to identify small molecule agonists of the progesterone receptor (PR) signaling pathway - cell viability counter screen (AID 1346799; calls by dose curve; further: nearly all actives have a fitted effect of over 45% in size). In a few lines:
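HEK293T PR-UAS-bla, 3,000 cells/well, 2% charcoal-stripped FBS; 6 h settle, compound 16 h at 37C/5% CO2; LiveBLAzer 2 h RT, then CellTiter-Glo 30 min RT, luminescence read.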

A short description of test [6]: qHTS assay to identify small molecule antagonists of the TGF-beta/Smad signaling pathway - cell viability counter screen (AID 1346824). Further: nearly all actives have a fitted effect of over 50% in size. In a few lines:
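SBE-bla HEK 293T cells, incubated overnight, then compound plus 0.25 ng/mL TGF-beta1 (stock added) for 5 hr at 37 C. Viability was read in the same wells by CellTiter-Glo luminescence after 30 min at room temperature.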

A short description of test [7]: qHTS assay to identify small molecule agonists of the TGF-beta/Smad signaling pathway - cell viability counter screen (AID 1346829). Further: top concentration of the series differs between compounds; nearly all actives have a fitted effect of over 45% in size. In a few lines:
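Compound-treated SBE-bla HEK 293T cells (5 hr, 37 C) were assessed for viability with CellTiter-Glo in parallel with the reporter read.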

The nature of test [8]: qHTS assay to identify small molecule agonists of the TGF-beta/Smad signaling pathway (AID 1346859; active means well fitted activation curve with a large enough effect in the signal ratio in the repeat runs, not every such curve was filed as active; the % refers to the signal ratio; further: series mostly up to about 77 µM). In a few lines: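 Read-out: fluorescence at 460 and 530 nm (405 nm excitation) after a 2 hr room-temperature incubation with beta-lactamase FRET substrate. SBE-bla HEK 293T cells had been treated with test compounds for 5 hr at 37 C.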
A short description of test [9]: Human pregnane X receptor (PXR) small molecule agonists, qHTS cell viability counter screen (AID 1346977). Further: nearly all actives have a fitted effect of over 50% in size. Further: potency means the concentration at half of the fitted maximal effect. In a few lines: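 Fluorescence read-out (CellTiter-Fluor) of viability in PXR-Luc HepG2 cells, multiplexed with the luciferase agonist read. Compounds in DMSO added after 5hr plating; 24hr total exposure at 37C, 5% CO2.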
Test [10] in a line: Caspase-3/7 induction in HepG2 cells by small molecules, qHTS assay (AID 1346978). Further: nearly all actives have a fitted effect of over 15% in size. Further: potency means the concentration at half of the fitted maximal effect. In a few lines: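 Wild-type HepG2 cells, 2,000/well, settled 5 hr at 37 C and 5% CO2, then compound-treated for 17 hr; caspase-3/7 activity read by luminescent Caspase-Glo 3/7 after 30 min at room temperature.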
The nature of test [11]: Caspase-3/7 induction in CHO-K1 cells by small molecules, qHTS cell viability counter screen (AID 1346979). Further: nearly all actives have a fitted effect of over 35% in size. Further: potency means the concentration at half of the fitted maximal effect. In a few lines:
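CHO-K1 wt, 1,500 cells/well; 5hr pre-incubation 37C/5% CO2; compound pin transfer (DMSO); 16hr exposure; CellTiter-Fluor added, 1hr, fluorescence read.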

The nature of test [12]: Caspase-3/7 induction in CHO-K1 cells by small molecules, qHTS assay (AID 1346980). Further: nearly all actives have a fitted effect of over 15% in size. In a few lines:
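Wild-type CHO-K1 cells exposed to compounds for 17hr at 37 C, 5% CO2. Caspase-3/7 activity then measured by Caspase-Glo 3/7 luminescence after 30min at room temperature.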

Test [13] is described as follows: Caspase-3/7 induction in HepG2 cells by small molecules, qHTS cell viability counter screen (AID 1346981). Further: nearly all actives have a fitted effect of over 30% in size. Further: potency means the concentration at half of the fitted maximal effect. In a few lines: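 Multiplexed with the caspase-3/7 assay: HepG2 cells, 16 hr compound treatment, CellTiter-Fluor viability detection by fluorescence.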
The target of test [14] is Nuclear receptor subfamily 1 group I member 2 (Homo sapiens) (UniProt O75469). The test can be described thus: Human pregnane X receptor (PXR) small molecule agonists, qHTS assay (AID 1346982). Further: nearly all actives have a fitted effect of over 35% in size. Further: potency means the concentration at half of the fitted maximal effect. In a few lines:
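We seeded PXR-Luc HepG2 cells in assay medium containing 5% charcoal-stripped FBS, added compounds 5 hr later, incubated 24 hr, and read luminescence with ONE-Glo reagent.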

The target in test [15] is Thyrotropin-releasing hormone receptor (Homo sapiens) (UniProt P34981). The test can be described thus: qHTS assay to identify small molecule antagonists of the thyrotropin-releasing hormone receptor (TRHR) signaling pathway (AID 1346877; active means well fitted inhibition curve with a large enough effect in the repeat runs, not every such curve was filed as active; further: series mostly up to about 51 µM). In a few lines: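 Screening used HEK293 cells engineered with TRHR, with a brief 5 min room-temperature compound exposure preceding addition of TRH to 1 nM. The read-out was kinetic calcium-dye fluorescence, concentration-response from 15 doses in triplicate.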
Thyrotropin-releasing hormone receptor (Homo sapiens), sequence (P34981 whole entry, looked up): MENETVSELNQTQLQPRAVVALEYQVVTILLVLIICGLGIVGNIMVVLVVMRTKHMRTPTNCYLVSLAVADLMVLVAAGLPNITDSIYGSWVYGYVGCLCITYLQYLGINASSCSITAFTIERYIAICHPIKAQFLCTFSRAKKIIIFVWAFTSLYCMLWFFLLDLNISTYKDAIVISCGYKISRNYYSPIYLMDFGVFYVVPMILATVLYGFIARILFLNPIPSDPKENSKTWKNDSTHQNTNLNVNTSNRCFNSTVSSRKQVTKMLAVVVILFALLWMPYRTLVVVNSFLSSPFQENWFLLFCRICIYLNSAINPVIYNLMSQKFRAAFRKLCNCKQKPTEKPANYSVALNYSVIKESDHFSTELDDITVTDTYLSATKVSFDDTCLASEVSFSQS

Test [16] shares this target. In words: qHTS assay to identify small molecule agonists of the thyrotropin-releasing hormone receptor (TRHR) signaling pathway (AID 1346891; calls by dose curve;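 further: HEK293 cells expressing TRHR with calcium dye readout; series mostly up to about 58 µM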). In a few lines: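 HEK293/TRHR cells, 1500 per well, 18 h 37 °C; Ca dye 2 h 37 °C; pin-tool compound addition (agonist mode); kinetic fluorescence 3 min, 1 s reads; 15 concentrations, triplicate.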
Test [17] concerns the target Progesterone receptor (Homo sapiens) (UniProt P06401). In words: qHTS assay to identify small molecule agonists of the progesterone receptor (PR) signaling pathway (AID 1346784; calls by dose curve; further: nearly all actives have a fitted effect of over 30% in size). In a few lines: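 HEK 293T PR-UAS-bla reporter cells, 2% charcoal-stripped FBS; 6 hr settle at 37C/5% CO2, compound (DMSO) 16 hr, LiveBLAzer B/G FRET substrate 2 hr RT, fluorescence intensity read.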

Where “and” joins values, the source holds several entries; their conditions need not be identical. Equal values may be shown once. Inconclusive results are not listed. Some compounds were tested as several samples or in several runs, with calls that do not always agree. Calls of active or inactive are those of the source. Unless noted, the call rests on the fitted dose curve; in most records, active means well fitted curve in the direction sought with a large enough effect in the repeat runs; inconclusive means weak or mixed curves; inactive means no such curve, though single readings can be large; an effect the other way counts as inactive or inconclusive.

Nuclear receptor subfamily 1 group I member 2 (Homo sapiens), sequence (O75469 whole entry, looked up): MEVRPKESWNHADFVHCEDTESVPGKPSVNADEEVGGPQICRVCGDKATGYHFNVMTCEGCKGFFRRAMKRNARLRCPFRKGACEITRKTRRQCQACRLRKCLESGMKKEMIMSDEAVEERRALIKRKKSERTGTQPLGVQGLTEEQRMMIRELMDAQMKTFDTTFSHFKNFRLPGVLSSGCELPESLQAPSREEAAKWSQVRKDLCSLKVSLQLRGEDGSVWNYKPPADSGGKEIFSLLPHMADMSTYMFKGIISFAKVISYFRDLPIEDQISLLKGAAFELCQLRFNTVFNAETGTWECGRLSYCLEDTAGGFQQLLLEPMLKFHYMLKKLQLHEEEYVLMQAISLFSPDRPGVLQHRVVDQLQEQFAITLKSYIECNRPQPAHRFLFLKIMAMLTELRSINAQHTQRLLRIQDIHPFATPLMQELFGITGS
Progesterone receptor (Homo sapiens), sequence (P06401 whole entry, looked up): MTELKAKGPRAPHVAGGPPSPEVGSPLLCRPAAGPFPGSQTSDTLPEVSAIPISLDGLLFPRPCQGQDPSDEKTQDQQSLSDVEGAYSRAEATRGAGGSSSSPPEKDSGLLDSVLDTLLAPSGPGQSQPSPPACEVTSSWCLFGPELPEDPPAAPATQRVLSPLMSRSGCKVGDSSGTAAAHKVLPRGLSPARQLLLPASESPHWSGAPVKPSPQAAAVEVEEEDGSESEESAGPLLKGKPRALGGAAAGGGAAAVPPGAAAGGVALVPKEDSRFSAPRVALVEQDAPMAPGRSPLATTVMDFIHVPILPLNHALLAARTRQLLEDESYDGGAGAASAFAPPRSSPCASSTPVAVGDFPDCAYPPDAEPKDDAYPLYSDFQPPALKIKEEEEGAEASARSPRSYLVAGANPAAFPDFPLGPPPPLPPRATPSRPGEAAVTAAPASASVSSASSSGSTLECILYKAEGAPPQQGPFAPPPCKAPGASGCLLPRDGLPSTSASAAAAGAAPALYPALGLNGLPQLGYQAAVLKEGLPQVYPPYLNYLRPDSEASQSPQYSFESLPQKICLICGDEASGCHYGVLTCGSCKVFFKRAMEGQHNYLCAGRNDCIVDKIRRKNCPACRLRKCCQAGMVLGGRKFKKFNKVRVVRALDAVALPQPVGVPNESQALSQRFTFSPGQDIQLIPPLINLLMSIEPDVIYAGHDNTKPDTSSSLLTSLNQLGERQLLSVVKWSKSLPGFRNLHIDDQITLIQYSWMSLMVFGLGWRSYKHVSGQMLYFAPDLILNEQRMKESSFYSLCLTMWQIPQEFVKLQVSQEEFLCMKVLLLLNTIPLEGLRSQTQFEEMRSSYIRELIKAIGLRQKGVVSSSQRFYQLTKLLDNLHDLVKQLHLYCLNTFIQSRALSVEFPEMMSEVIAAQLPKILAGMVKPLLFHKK

For `C=CCc1ccc2c(c1)OCO2`, the result in test [1] and in [8] was inactive. The Potency result in [2], in [3], in test [4], in test [5], in test [6] and in [7] was “inactive” in each case. Also, the Potency result in [9], in test [11], in [12] and in test [13] was “inactive” each time. Moreover, the Potency in test [10] was 43.5 µM (active) and inactive; in test [14], 61.4 µM (active) and inactive.
Regarding `O=S(=O)(Oc1ccc(Cl)cc1)c1ccc(Cl)cc1`, the Potency entry in [2], in [4], in test [5], in test [6], in test [7] and in [15] was “inactive” in each case. Also, the Potency entry in [16], in test [9], in [10], in test [11], in test [12] and in [13] was “inactive” in each case. The Potency in [3] is 17.5 µM (active) and 17.2 µM (active); in test [14] it was 55.2 µM (active) and 30.6 µM (active). Also, in [8], the outcome was inactive.
Regarding `O=[N+]([O-])c1ccc(O)c([N+](=O)[O-])c1`, the compound was classed as inactive in test [1] and in test [8]. Also, the Potency in test [2] is 30.8 µM (active) and 27.3 µM (active); in test [9], 24.4 µM (active) and 54.5 µM (active); in test [11], 48.8 µM (active) and 54.5 µM (active); in test [13], 54.7 µM (active) and 61.1 µM (active). Besides, the Potency result in [3], in test [6], in test [7], in test [15], in [16] and in test [10] was “inactive” throughout. The Potency result in test [12] and in [14] was “inactive” each time.
`O=P(Oc1ccccc1)(Oc1ccccc1)Oc1ccccc1`: the call in [1] and in [8] was inactive. For the same compound, the Potency entry in test [2], in [4], in test [5], in [6], in test [7] and in [15] was “inactive” in each case. Moreover, the Potency result in [16], in test [9] and in test [12] was “inactive” each time. In addition, the Potency was 68.2 µM (active) in test [11]; 30.5 µM (active) and 27.3 µM (active) in [14].
Consider `CCC(C)c1ccc(O)cc1` (stereo not given), for which the Potency entry in [2], in test [3], in test [4], in test [5], in test [6] and in test [7] was “inactive” each time. The Potency result in test [15], in [16], in [9], in [10], in test [11] and in test [12] was “inactive” in each case. Also, the Potency entry in [13] and in test [14] was “inactive” each time. The outcome in test [8] was inactive.
On to `C=CCc1ccc(OC)cc1`, for which the call in [1] and in [8] was inactive. Further, the Potency entry in test [2], in test [3], in [4], in test [5], in test [6] and in [7] was “inactive” each time. Further, the Potency entry in test [15], in [16], in test [9], in test [11], in test [12] and in test [14] was “inactive” each time.
Consider `CC(C)=CC1C(C(=O)OCc2coc(Cc3ccccc3)c2)C1(C)C` (stereo not given), for which the Potency result in [2], in test [17], in test [4], in test [5], in test [6] and in [7] was “inactive” in each case. In addition, the Potency result in test [9], in test [11], in [12] and in [13] was “inactive” throughout. For the same compound, the values for the Potency in test [3] and in test [14] were 48.6 µM (active) and 24.3 µM (active), respectively. The compound was classed as inactive in test [8].
On to `CCc1cccc(CC)c1N(COC)C(=O)CCl`, for which the Potency entry in test [2], in test [4], in test [6], in test [7], in test [15] and in test [16] was “inactive” throughout. In addition, the Potency result in [10], in test [12] and in test [13] was “inactive” throughout. Further, the compound was called inactive in [8]. For the same compound, the Potency is 39.8 µM (active) and inactive in test [9]; 16.7 µM (active) in test [11]; 10.5 µM (active) and 1.37 µM (active) in test [14].
As for `Cc1cc(Cl)ccc1OCCCC(=O)O`, the compound was classed as inactive in [1]. In addition, the Potency result in [2], in [3], in test [4], in test [5], in test [6] and in test [7] was “inactive” each time. In addition, the Potency result in [15], in test [16], in [9], in test [11], in test [12] and in test [13] was “inactive” each time. Also, the Potency entry in test [14] was “inactive”.
